This is one part of the list. The source made the active and inactive calls.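 Rule for the calls: active = potency below 100 µM; inconclusive = dose-dependent response but potency above 100 µM; inactive = the rest.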
Biological target: 4'-phosphopantetheinyl transferase ffp (Bacillus subtilis) (UniProt Q9F4F7)
Assay: Gel-Based Assay for Inhibitors of Bacillus subtilis Sfp phosphopantetheinyl transferase (PPTase)
Conditions: purified Sfp, gel-based phosphopantetheinylation read-out
From the text: The covalent attachment of a phosphopantetheinyl (4'-PP) arm to a variety of synthases and other proteins is a key posttranslational protein modification. The 4'-PP is installed on the proteins post-translationally from coenzyme A (CoA) on a conserved serine residue by action of phosphopantetheinyl transferase (PPTase) enzymes. Phosphopantetheinylation is essential for synthase activity, and removal of the PPTase gene precludes natural product synthesis in microorganisms, or in the case of fatty acid biosynthesis, renders the organism unviable. PPTase enzymes belong to a distinct structural superfamily. Within bacteria, these enzymes are grouped into two classes based upon primary structure, the AcpS-Type and Sfp-Type PPTases. […]
In this assay, compounds were evaluated by monitoring of fluorescence transfer to whole carrier protein substrates via polyacrylamide gel electrophoresis. […]
A DMSO solution of confirmed hits (0.5 microL) was added to a 1.33X enzyme solution (15 microL, containing 26.6 nM Sfp, 66 mM HEPES, 13.3 mM MgCl2, 0.0133% NP-40, 0.133% BSA, pH 7.6). […] Following the run, gels were imaged with a Chemi-Doc Plus imager (Bio-Rad, Hercules, CA) and band intensity quantified using the ImageJ software package. […]

4'-phosphopantetheinyl transferase ffp (Bacillus subtilis), sequence (Q9F4F7 whole entry, looked up): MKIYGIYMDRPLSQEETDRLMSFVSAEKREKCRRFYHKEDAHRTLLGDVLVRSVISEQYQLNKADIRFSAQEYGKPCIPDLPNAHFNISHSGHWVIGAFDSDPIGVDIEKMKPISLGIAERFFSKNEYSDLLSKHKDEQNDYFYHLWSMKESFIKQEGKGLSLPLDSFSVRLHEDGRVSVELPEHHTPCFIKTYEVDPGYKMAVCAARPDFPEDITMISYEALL

SMILES | outcome
CCCOC(=O)Nc1sc2c(c1C(=O)OCC)CCC2 | inactive
Cc1nn2c(c1-c1ccccc1)N=C(c1ccco1)CC2c1ccccc1 (configuration not stated) | inactive

From PubChem BioAssay AID2707 (National Center for Advancing Translational Sciences (NCATS), 2010)
